Cross-linked residues data for 11 substances are collected here from article PMC12280212.

Sequence of YWHAQ, P27348 (P27348 whole entry): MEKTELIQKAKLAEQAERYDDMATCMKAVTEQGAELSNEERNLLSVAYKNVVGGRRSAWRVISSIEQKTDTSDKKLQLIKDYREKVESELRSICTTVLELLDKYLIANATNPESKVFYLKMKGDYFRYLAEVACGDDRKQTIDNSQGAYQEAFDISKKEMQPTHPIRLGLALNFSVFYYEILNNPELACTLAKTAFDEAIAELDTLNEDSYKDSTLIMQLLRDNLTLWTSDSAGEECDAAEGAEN
Sequence of YWHAB, P31946 (P31946 whole entry): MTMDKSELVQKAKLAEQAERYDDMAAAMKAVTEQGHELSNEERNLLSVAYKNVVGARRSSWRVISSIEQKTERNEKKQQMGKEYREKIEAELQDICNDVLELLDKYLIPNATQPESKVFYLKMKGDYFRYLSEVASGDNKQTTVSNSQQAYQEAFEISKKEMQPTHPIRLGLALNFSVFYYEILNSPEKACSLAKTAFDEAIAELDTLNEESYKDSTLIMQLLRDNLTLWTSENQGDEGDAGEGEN
Sequence of ENO1, P06733 (P06733 whole entry): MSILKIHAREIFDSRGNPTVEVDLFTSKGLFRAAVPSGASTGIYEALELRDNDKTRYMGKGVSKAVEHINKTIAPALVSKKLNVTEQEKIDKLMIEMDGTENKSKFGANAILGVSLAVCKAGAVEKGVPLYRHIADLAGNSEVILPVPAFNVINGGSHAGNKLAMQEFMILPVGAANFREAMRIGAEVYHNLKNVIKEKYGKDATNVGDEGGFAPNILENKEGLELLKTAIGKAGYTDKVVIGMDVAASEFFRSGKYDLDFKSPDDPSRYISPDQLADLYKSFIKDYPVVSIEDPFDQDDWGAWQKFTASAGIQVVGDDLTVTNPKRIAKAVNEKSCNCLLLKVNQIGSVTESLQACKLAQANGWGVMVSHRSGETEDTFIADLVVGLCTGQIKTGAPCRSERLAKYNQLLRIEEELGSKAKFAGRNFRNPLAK
Sequence of GAPDH, P04406 (P04406 whole entry): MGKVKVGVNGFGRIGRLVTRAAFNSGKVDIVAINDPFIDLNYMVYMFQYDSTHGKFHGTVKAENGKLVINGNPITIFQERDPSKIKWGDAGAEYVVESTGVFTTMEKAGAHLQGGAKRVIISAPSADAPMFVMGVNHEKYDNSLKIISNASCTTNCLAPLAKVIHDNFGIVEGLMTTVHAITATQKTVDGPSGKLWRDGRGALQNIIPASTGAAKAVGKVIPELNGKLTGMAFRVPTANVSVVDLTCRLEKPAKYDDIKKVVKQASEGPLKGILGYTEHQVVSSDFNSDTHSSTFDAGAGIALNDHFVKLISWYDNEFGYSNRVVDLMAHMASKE

The target in the first assay is PPIA (UniProt P62937). The assay is described as follows: cross-linking mass spectrometry. The conditions noted are these: DSSO, in cells.
Sequence of PPIA (P62937 whole entry): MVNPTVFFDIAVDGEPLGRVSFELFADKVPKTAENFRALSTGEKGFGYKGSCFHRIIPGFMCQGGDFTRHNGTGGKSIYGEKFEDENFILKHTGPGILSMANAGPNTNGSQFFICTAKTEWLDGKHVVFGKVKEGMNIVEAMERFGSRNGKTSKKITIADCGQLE
For GAPDH, P04406, the cross-linked residues entry was “K251 - K76”. On the same count and under the same terms, then VIM, P08670, with “K445 - K76”; and ENO1, P06733, with “K256 - K82”.

Another assay has as its target RRBP1 (UniProt Q9P2E9). The assay is described as follows: cross-linking mass spectrometry. Particulars: DSSO, in cells.
In the case of RPL11, P62913, the cross-linked residues entry is listed as “K67 - K270”. The same measure, in the same setting: then LRRC59, Q96AG4, with “K180 - K261”.

For RPL31, P62899, the cross-linked residues result is reported as “K91 - K261”. Still for that read-out and setting: then SEC61B, P60468, with “K20 - K261”; and RPL10A, P62906, with “K130 - K261”.

For the next assay, the target named is YWHAZ (UniProt P63104). The assay is described as follows: cross-linking mass spectrometry. Particulars: DSSO, in cells.
For the substance YWHAB, P31946, the cross-linked residues result is “K11 - K85”. Same read-out and setting: then YWHAQ, P27348, with “K9 - K85”; and S100A6, P06703, with “K26 - K157”.
